This is part of a sample that, as a whole, favours compounds with a hit. Of some 83,000 tested, about 20% had one in any assay.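 A percent growth of 40 corresponds to 60% growth inhibition; 0 means no net growth; -100 means all cells died. Active threshold: below 10.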 Activity calls are given as the source filed them.

The experiment has as its system OVCAR-3 ovarian. The experiment is described as follows: NCI-60 one-dose screen, 48 h (100 = growth as untreated, 0 = no growth, -100 = all killed). Conditions: 10 µM unless noted.
With `N#Cc1nc(-c2ccc(Cl)cc2)cc(-c2ccc(Nc3nc(N4CCCCC4)nc(N4CCCCC4)n3)cc2)c1N`, the growth is 105% (inactive).

For `C#CC[C@@H]1C[C@]2(C)[C@H]3CC=C4[C@H]5[C@@H](C)[C@H](C)CC[C@]5(C(=O)NCCCCN)CC[C@@]4(C)[C@]3(C)CC[C@H]2C(C)(C)[C@H]1OC(C)=O`, the growth is 55.6% (inactive).

Turning to `Cn1nc(C(F)(F)F)cc1-c1c[nH]c(OCc2ccc(Cl)cc2)c(-c2ccc(Cl)c(C(F)(F)F)c2)c1=O`, the growth was 7.83% (active).

Take `COc1ccc(NC(=O)c2ccc(C(F)(F)F)nc2Nc2ccc(Cl)cc2C)cc1Cl`: the growth is 15.5% (inactive).

For `O=C(Cn1nncc1CN1C(=O)CSC1=O)Nc1ccc(F)cc1`, the growth is 107% (inactive).

Take `COc1ccc(NC(=O)/C=C/c2ccc(Cl)c(Cl)c2)cn1`: the growth is 96.6% (inactive).

As for `CCCCNCC(O)c1cc(-c2ccc(C(F)(F)F)cc2)nc(-c2ccc(C(F)(F)F)cc2)c1` (stereo not drawn), the growth is -90.8% (active).

On to `CCCc1cc2c(cc1CN(Cc1cc3c(cc1CCC)OCO3)C(=N)OCC)OCO2`, for which the growth was 69.1% (inactive).

For the molecule `CCCNC(=S)N/N=C(\C)c1ccccn1`, the growth is 41.4% (inactive).

Turning to `C#CC[C@@H]1C[C@]2(C)[C@H]3CC[C@@H]4[C@H]5C(C(=C)C)CC[C@]5(C(=O)NCCCN5CCN(CCCN)CC5)CC[C@@]4(C)[C@]3(C)CC[C@H]2C(C)(C)[C@H]1OC(C)=O` (stereo partly drawn), the growth was -83% (active).

Regarding `COc1cc2nccc(Oc3ccc(NC(=O)C4(C(=O)Nc5c(F)cc(F)cc5F)CC4)cc3)c2cc1Oc1ccc(N)cn1`, the growth is 75.3% (inactive).

Regarding `COc1ccc2[nH]c(C(=O)OCc3ccc4cccc(O)c4n3)cc2c1`, the growth was -84.8% (active).

In the case of `CCOCC(O)(c1ccc(Cl)cc1)c1ccc(Cl)cc1`, the growth is 112% (inactive).

For the molecule `Cc1cc(C)cc(NC(=O)Cn2nncc2CN2C(=O)CSC2=O)c1`, the growth was 110% (inactive).

As for `Cc1ccc(NC(=O)Cn2nncc2CN2C(=O)CSC2=O)cc1C`, the growth is 102% (inactive).

With `COC(=O)/C=C/c1cc(OC(C)=O)c2c(c1)[C@@H](C(=O)OC)[C@H](c1ccc(OC(C)=O)c(OC(C)=O)c1)O2`, the growth is -21.9% (active).

As to `N=c1n(Cc2ccccc2)c(N)cc(=O)n1Cc1ccccc1`, the growth is 0.156% (active).

With `CC(C)[C@H](CN)NC[C@H](C)NS(=O)(=O)c1ccc(C(C)(C)C)cc1`, the growth is 103% (inactive).

Regarding `COc1ccc(/C(=C\c2ccc3c(c2)OCO3)C(=O)Nc2nc3ccccc3s2)cc1`, the growth was 98.5% (inactive).

With `Cc1ccc(-c2cnc3sc4ccc(Cl)cc4n23)cc1`, the growth was 101% (inactive).

`COc1cc(C2Nc3ccccc3S2)cc(CN2CCOCC2)c1O` (stereo not drawn): the growth was 52% (inactive).

Regarding `CC1=C(O)C(=O)C(c2c(C)cc(C)c(Br)c2C)=C(O)C1=O`, the growth is 54.2% (inactive).

On to `CC(C)OC(=O)c1ccc([N+](=O)[O-])cc1`, for which the growth was 117% (inactive).

Regarding `COc1cc(CN2CCO[C@H](COc3cccc(F)c3)C2)ccc1Cl`, the growth is 49.4% (inactive).

With `COc1cc(NC(C)CCCN)c2ncccc2c1Oc1ccc(Cl)cc1` (stereo not drawn), the growth is 60% (inactive).

Regarding `OC(c1cc(-c2ccc(C(F)(F)F)cc2)nc(-c2ccc(C(F)(F)F)cc2)c1)C1CCCCN1` (stereo not drawn), the growth is -90.4% (active).

`C=CCn1c(C)nc2cc(Nc3nc(Nc4ccc5nc(C)n(CC=C)c5c4)nc4ccccc34)ccc21`: the growth is 108% (inactive).

Turning to `Fc1ccc2c(CN3CCO[C@H](COc4cccc(Cl)c4)C3)c[nH]c2c1`, the growth is 36.7% (inactive).
